Holding throughout (assay type): functional
The test system of assay [1] is Plasmodium falciparum. Description: GSK_TCMDC: Inhibition of Plasmodium falciparum 3D7 in whole red blood cells, using parasite LDH activity as an index of growth. Test compounds present at 2uM.
The subject of assay [2] is Plasmodium falciparum. Description: GSK_TCMDC: Inhibition of Plasmodium falciparum Dd2 in whole red blood cells, using parasite LDH activity as an index of growth. Test compounds present at 2uM.
In assay [3] the test system is HepG2. Description: GSK_TCMDC: Percent inhibition of human HepG2 cell line. Test compounds present at 10uM.

For the compound `COc1cccc(-c2cnc(N)c(-c3nc4ccc(F)cc4[nH]3)c2)c1.Cl`, the Inhibition in assay [1] was determined as 97%; in assay [2], 43%; in assay [3], 47%.
Take `OC(CNCc1ccccc1OCc1ccccc1)c1cccc(Br)c1` (configuration not stated): the results for the Inhibition in assay [1], in assay [2] and in assay [3] were 100%, 97% and 0%, respectively.
For `CN1CCC(C(=O)N(Cc2ccc(-c3ccc(CNCCc4ccccc4)cn3)cc2)C2CCN(Cc3ccccc3)CC2)CC1.O=C(O)C(F)(F)F`, in that order: 100%, 99% and 24%.
As to `CC(C)(C)NS(=O)(=O)c1cc(C(=O)N2CCC(CCN3CCC(C(=O)c4ccc(F)cc4)CC3)(c3cccc(F)c3)CC2)c(Cl)cc1F`, the figures for the Inhibition in assay [1], in assay [2] and in assay [3] were 99%, 99% and 0%, respectively.
For `O=[N+]([O-])c1cccc(NC(=S)N2CCCN(Cc3ccc(Cl)cc3Cl)CC2)c1`, the Inhibition is 94% in assay [1], 50% in assay [2] and 3% in assay [3].
For `COc1ccc(Cl)cc1NC(=O)Nc1ccnc2ccccc12`, in that order: 100%, 44% and 13%.
As for `CC(Cc1ccc(NC(=O)c2ccc(CC(C)NCc3ccc(Cl)cc3)cc2)cc1)NCCc1cccc(Cl)c1` (configuration not stated), the Inhibition worked out at 100% in assay [1], 75% in assay [2] and 95% in assay [3].
For `Cc1cc(N(C)C)nc(Nc2ccc(NC(=O)c3c(F)cccc3Cl)cc2)n1`, in that order: 90%, 36% and 15%.
For `CC(C)OCCCNC(=O)c1nc(-c2cccc(C(F)(F)F)c2)sc1C(C)C`, in that order: 94%, 34% and 0%.
For `CC1Cc2ccccc2N1S(=O)(=O)c1cccc(C(=O)Nc2nc(-c3ccccn3)cs2)c1` (configuration not stated), the Inhibition stood at 84% in assay [1], 77% in assay [2] and 32% in assay [3].
For `Cc1cc(=NN=Cc2ccc(Cl)cc2)c2ccc(F)cc2[nH]1`, in that order: 100%, 87% and 6%.
For `CCn1c(C)c(C)c2cc(C(=O)Nc3ccon3)ccc21`, in that order: 95%, 93% and 3%.
With `COc1ccc(CC(=O)Nc2ccc(-c3cccc(-c4nc5cccc(C)c5[nH]4)c3)cc2)cc1O`, the figures for the Inhibition in assay [1], in assay [2] and in assay [3] were 96%, 30% and 6%, respectively.
For `CC(C)c1cc(N)c2cc(NC(=O)COCC(=O)Nc3ccc4nc(C(C)C)cc(N)c4c3)ccc2n1`, in that order: 95%, 95% and 0%.
For `CCN(CC)CCN1C(=O)c2oc3ccc(F)cc3c(=O)c2C1c1cccc(Cl)c1` (configuration not stated), in that order: 99%, 93% and 0%.
On to `Cc1cc(Cl)ccc1N(Cc1ccccc1)c1ccnc(Cl)n1`, for which the Inhibition is given as 97% in assay [1], 98% in assay [2] and 16% in assay [3].
For `CCNc1cc(C(=O)N[C@@H](Cc2ccccc2)[C@H](O)CNCc2cccc(-n3ccnc3)c2)cc(N2CCCC2=O)c1.O=C(O)C(F)(F)F`, in that order: 99%, 96% and 1%.
For `COc1ccc(-c2nc(NC(=O)CS(=O)(=O)c3ccc(C)cc3)sc2C)cc1`, in that order: 100%, 94% and 56%.
Regarding `COc1ccccc1C(=O)N1CCN(Cc2cccs2)CC1`, the Inhibition in assay [1] was 96%; in assay [2] it was 1%; in assay [3] it was 87%.
For `CCCCCCC(N)c1ccc(OCCCOc2ccc(C(N)CCCCCC)cc2)cc1.Cl` (configuration not stated), in that order: 88%, 70% and 100%.
For `CCn1cc(C=C2Oc3c(ccc(O)c3CN3CCCCC3C)C2=O)c2ccccc21` (configuration not stated), in that order: 94%, 80% and 0%.
Regarding `NCCCNc1nc(Nc2ccc(C(F)(F)F)cc2F)c2c(=O)[nH]ccc2n1.O=C(O)C(F)(F)F`, the Inhibition in assay [1] is recorded as 95%; in assay [2], 15%; in assay [3] it was 23%.
For the compound `O=C(c1ccc(O)c(-c2cc(Cl)cc(Cl)c2)c1)N(CCO)CCO`, the Inhibition in assay [1] stood at 94%; in assay [2], 62%; in assay [3], 1%.
For `Cc1ccc(NCC(=O)Nc2ccc(F)c(Cl)c2)cc1S(=O)(=O)N1CCOCC1`, in that order: 98%, 97% and 2%.
Turning to `OC1(C(F)(F)F)CC(c2ccccc2)=NN1c1nncc(-c2ccccc2)n1` (configuration not stated), the Inhibition worked out at 99% in assay [1], 3% in assay [2] and 0% in assay [3].
For `O=C(Nc1nc(-c2ccccn2)cs1)c1ccc(S(=O)(=O)N2CCc3ccccc32)cc1`, in that order: 89%, 15% and 47%.
Consider `CCc1ccc(CN2CCC(NC(=O)c3ccc(-c4ccc(N(C)C)cc4)s3)CC2)cc1.O=C(O)C(F)(F)F`, for which the Inhibition is reported as 84% in assay [1], 44% in assay [2] and 52% in assay [3].
Consider `CCCC(=O)NC(c1cccs1)c1cc(Cl)c2cccnc2c1O` (configuration not stated), for which the Inhibition in assay [1] came out at 87%; in assay [2] it was 61%; in assay [3], 51%.
With `CCCNCc1ccc(-c2ccc(CN(C(=O)c3nn(-c4ccccc4)nc3C)C(C)CN(C)C)cc2)nc1.O=C(O)C(F)(F)F` (configuration not stated), the Inhibition in assay [1] was 95%; in assay [2], 95%; in assay [3], 27%.

The record behind these values is ChEMBL document CHEMBL1157539, “Thousands of chemical starting points for antimalarial lead identification” (Nature, 2010).
